The text below walks through data of PubChem BioAssay (Tox21).

A number with no mark means an inactive call. Active and inactive are the calls of the source. The call rests on the fitted dose curve; in most records, active means well fitted curve in the direction sought with a large enough effect in the repeat runs; inconclusive means weak or mixed curves; inactive means flat fitted curve, though single readings scatter.
On the % scale 0 is the no-effect control and ±100 the full control effect.

The nature of the test: qHTS assay to test for compound auto fluorescence at 590 nm (red) in HEK293 cell free culture (AID 720683). The note with it: cell-free medium autofluorescence, Ex540/Em590 red; series mostly up to 91.3 µM. An excerpt: U.S. Tox21 Program National Center for Advancing Translational Sciences [NCATS] NIH Chemical Genomics Center [NCGC] U.S. Environmental Protection Agency [EPA] National Institutes of Environmental Health Sciences [NIEHS] National Toxicology Program [NTP] U.S. Food and Drug Administration [FDA] Tox21 Assay Overview: Compound auto fluorescence often interferes with screening of the compound library against various biological targets and signaling pathways. Some of these compounds may have fluorophoric properties. Such properties may interfere with the assay outputs resulting in false positives and/or negatives. To decrease such complications and ensure the compound activities are relevant in terms of biological response, the Tox21 10K compound library was screened for auto fluorescence. From the fluorophores used as reporter signals in our screening assays, the auto fluorescence equivalencies of compounds against three fluorophores have been evaluated: Triamterene, Fluorescein and Rose Bengal sodium for blue, green and red fluorescence, respectively. The fluorescence intensities were measured using Excitation/Emission wavelengths at 405/460nm, 485/535nm and 540/590nm for blue, green and red labels, respectively. This assay includes the red fluorescence data.
Tox21 Assay Protocol Summary: 5 uL of culture medium (DMEM containing 10% FBS) per well was dispensed into black wall/clear bottom 1536-well plates using a Multidrop Combi Dispenser (ThermoFisher Scientific, Waltham, MA). After 23 nL compound or DMSO vehicle was transferred into assay plate by a pintool work station (Kalypsys, San Diego, CA), fluorescence intensities in the assay plates were measured by an Envision (PerkinElmer, Shelton, CT) plate reader using three labels for measuring blue, green and red fluorescence at […] 460, 535 and 590nm respectively.
On the technique in general: In qHTS, concentration-response curves come from the screen itself.
With `N#Cc1c2ccccc2cc2ccccc12`, the compound was classed as inactive. Turning to `O=C(NC(=O)c1ccccc1Cl)Nc1ccc(OC(F)(F)F)cc1`, the compound was called inactive.

Regarding `CCC[CH2][Sn]([CH2]CCC)([CH2]CCC)[CH2]CCC`, the compound was classed as inactive. On the same count and under the same terms, under `CCCCCCCc1ccc(O)cc1` stands “inactive”; under `Nc1nc(N)nc(Cl)n1`, “inactive”. As to `CCOP(=O)(OCC)Oc1nc(Cl)c(Cl)cc1Cl`, the call was inactive. `CNC(=O)O/N=C(\C)C(C)S(C)(=O)=O` (stereo not given): the result was inactive.

As to `CNC(=O)Oc1cc(C)cc(C(C)C)c1`, the compound was classed as inactive.

Take `O=S1OCC2C(CO1)C1(Cl)C(Cl)=C(Cl)C2(Cl)C1(Cl)Cl` (stereo not given): the compound was called inactive. On the same count and under the same terms, under `CCCCCCC[CH2][Sn]([Cl])([Cl])[CH2]CCCCCCC` stands “inactive”; under `CCCCON=O`, “inactive”. In the case of `[Cl][Hg][c]1ccccc1`, the call was inactive. Same read-out and setting: the value for `CCc1cccc(C)c1N(C(=O)CCl)[C@@H](C)COC` was “inactive”. As for `C[N+]1(C)[C@@H]2CC[C@H]1CC(OC(=O)C(CO)c1ccccc1)C2` (stereo not given in full), the compound was called inactive. As for `ClCBr`, the compound was called inactive.

Take `Oc1cc(Cl)c(Cl)c(Cl)c1Cl`: the outcome was inactive. `COc1c2c(cc3c1OCO3)CCN(C)C2`: the fluorescence, % of fluorescent control was 0.174% [at 18.6 µM]. Take `Oc1ccc(Cl)c(Cl)c1`: the compound was called inactive. For the compound `C=CC(=O)[O][Sn]([CH2]CCC)([CH2]CCC)[CH2]CCC`, the call was inactive. For `Cc1cnc2c(C(=O)O)c(Cl)ccc2c1`, the call was inactive.

On to `CCOP(=S)(NC(C)C)Oc1ccccc1C(=O)OC(C)C` (stereo not given), for which the outcome was inactive. For the compound `O=C(NC(=O)c1c(F)cccc1F)Nc1ccc(Oc2ccc(C(F)(F)F)cc2Cl)cc1F`, the outcome was inactive. On the same count and under the same terms, the value for `CNC(=O)CSP(=O)(OC)OC` was “inactive”; that for `NC(=O)C(Cl)Cl` was “inactive”. Same read-out and setting: the value for `CSSC` was “inactive”. With `C=CC(=C)C`, the call was inactive. The same measure, in the same setting: the value for `CN1C(=O)[C@@H](NC(=O)c2cc3ccccc3[nH]2)N=C(c2ccccc2)c2ccccc21` was “inactive”. With `O=c1c2ccccc2c(=O)c2c1cc(Cl)c1[nH]c3c([nH]c12)c(Cl)cc1c(=O)c2ccccc2c(=O)c13`, the compound was called inactive. `CN(C)C(=S)SSC(=S)N(C)C`: the call was inactive. `CCN(CC)Cc1nccn1-c1ccc([N+](=O)[O-])cc1C(=O)c1ccccc1Cl`: the call was inactive.

As for `O=C(N[C@@H]1N=C(c2ccccc2F)c2cccc3c2N(CC3)C1=O)c1cc2ccccc2[nH]1`, the call was inactive. Same read-out and setting: under `CCC(C)Nc1c([N+](=O)[O-])cc(C(C)(C)C)cc1[N+](=O)[O-]` (stereo not given) stands “inactive”; under `CC(C)(C)c1ccc(OP(=O)(Oc2ccccc2)Oc2ccccc2)cc1`, “inactive”; under `CCCCC(CC)COC(=O)c1ccccc1C(=O)OCC(CC)CCCC` (stereo not given), “inactive”. On to `Clc1ccc(C(Cl)(Cl)Cl)cc1Cl`, for which the compound was called inactive.

Turning to `O=[N+]([O-])c1ccc(Cl)c(Cl)c1Cl`, the result was inactive.

As for `CCn1cc[n+](C)c1` (tested in a mixture with another compound), the compound was classed as inactive.

With `CCNS(=O)(=O)C(F)(F)C(F)(F)C(F)(F)C(F)(F)C(F)(F)C(F)(F)C(F)(F)C(F)(F)F`, the compound was classed as inactive.

Take `CCCCc1ccccc1`: the compound was called inactive. Regarding `Cc1ccccc1OP(=O)(Oc1ccccc1C)Oc1ccccc1C`, the compound was called inactive.
